Only some compounds are listed: those with a hit (about 11% of all), similar ones and a draw of the others.
ALDH1A1 block: qHTS Assay for Inhibitors of Aldehyde Dehydrogenase 1 (ALDH1A1); Purified ALDH1A1, NADH fluorescence, propionaldehyde substrate; Potency, µM (highest dose often 75.3 µM), actives largely listed as inhibitors; actives 7.3% (n = 220,000)
Target sequence (P00352 whole entry, looked up): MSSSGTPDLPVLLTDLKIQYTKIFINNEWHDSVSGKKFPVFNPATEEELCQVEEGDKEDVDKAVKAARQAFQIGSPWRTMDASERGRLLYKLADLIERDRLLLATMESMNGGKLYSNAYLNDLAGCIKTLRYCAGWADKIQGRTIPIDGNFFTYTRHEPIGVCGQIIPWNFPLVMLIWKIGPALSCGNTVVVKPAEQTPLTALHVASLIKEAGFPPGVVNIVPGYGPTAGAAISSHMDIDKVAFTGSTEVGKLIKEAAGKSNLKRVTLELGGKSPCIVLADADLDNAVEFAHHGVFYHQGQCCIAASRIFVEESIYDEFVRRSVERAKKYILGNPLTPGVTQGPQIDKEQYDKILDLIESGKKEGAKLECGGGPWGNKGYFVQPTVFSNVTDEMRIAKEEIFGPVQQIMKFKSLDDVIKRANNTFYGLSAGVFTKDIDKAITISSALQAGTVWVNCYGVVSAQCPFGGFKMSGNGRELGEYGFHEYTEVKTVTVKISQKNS
PNC inhibitor: High Content Assay for Compounds that inhibit the Assembly of the Perinucleolar Compartment; PC3M PTB-GFP, PNC prevalence imaging, 16 h; stronger effect = lower value; activity change (PNC), negative = inhibition, % at 10 µM; actives 3.1% (n = 140,000);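 active = readout at or below -70, meaning at least 70% loss of cells showing the perinucleolar compartment, a nuclear body marking cancer cells; inconclusive = readout between -30 and a set limit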
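Compounds are pinned in duplicate onto adhered PC3M cells stably expressing GFP-tagged PTB and incubated 16 h at 37 C. Cells are then fixed, nuclei stained with Hoechst, and PNC-positive cells counted.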
HPGD inh: qHTS Assay for Inhibitors of HPGD (15-Hydroxyprostaglandin Dehydrogenase); AID 894, 2007; Potency, µM, actives largely listed as inhibitors; purified HPGD, NADH fluorescence kinetic, PGE2 substrate; actives 4.3% (n = 150,000); 15-hydroxyprostaglandin dehydrogenase [NAD(+)] (Homo sapiens), P15428
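NADH formation kinetics: reaction with 30 uM PGE2 and 1 mM NAD+ (final), 20 nM enzyme, Tris-HCl pH 8 with Tween 20, after 15 min compound preincubation at room temperature. Fluorescence change, last versus first of five reads.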
Hits are given with their value; – = inactive; ? = inconclusive; · = no result shown; [ ] = another dose, or the depositor's remark. Unless noted, calls follow the shape of the dose curve; as a rule, active = well fitted inhibition curve with a large enough effect (not every such curve was filed as active); inconclusive = small, poorly fitted or top-dose-only effect, or another doubt; inactive = no such curve, though single readings can be large or run the other way.

SMILES | ALDH1A1 block | PNC inhibitor | HPGD inh
CN(C)c1nc(N2CCN(c3ccccc3)CC2)c(C#N)c(=O)o1 | ? | – | 16µM
CC1CCCN(C(C(=O)NC2CCCCC2)c2cc3c(cc2[N+](=O)[O-])OCO3)C1 (stereo not drawn) | – | – | 31.6µM
COc1cc(C(O)CO)ccc1OS(=O)(=O)O (stereo not drawn) | – | · | –
COc1ccc(C(=S)N2CCOCC2)cc1OS(=O)(=O)c1ccccc1[N+](=O)[O-] | 11µM | – | 32µM
COc1cccc(-n2c(C)cc(/C=C3/C(=N)N4C(=NC3=O)SN=C4S(C)(=O)=O)c2C)c1 | 31.6µM | · | ·
CCOC(=O)C1=C([Si](C)(C)C)c2ccccc2N(S(=O)(=O)C(F)(F)F)C1C(=O)OCC (stereo not drawn) | ? | · | –
O=C(NCCc1ccccc1)c1ccccc1F | – | · | ·
O=S1(=O)CC(O)C(Nc2ccccc2Cl)C1 (stereo not drawn) | – | – | –
Cn1c(=O)c2cn(Cc3ccc(Cl)cc3)cc2n(C)c1=O | – | ? | –
O=c1oc(-c2ccco2)nc2ccccc12 | ? | – | ?
COC/C=C/C1=CC2=CC(=O)C(C)(O)C(=O)C2=CO1 (stereo not drawn) | – | · | –
COc1ccc(-n2c(SCC(=O)Nc3ccc4c(c3)OCO4)nc3c(c2=O)SCC3)cc1 | ? | – | ?
CN(C)c1ncc2nc(-c3cc(F)cc(F)c3)c(=O)n(Cc3ccc(F)cc3)c2n1 | – | · | ·
CC1(C)C(=O)C(c2ccccc2)=C2CN3C(=O)N(CCc4ccccc4)C(=O)C3(Cc3ccccc3)C=C21 (stereo not drawn) | – | · | –
Cc1ccc(NC(=S)NCCc2ccccc2)nc1 | 10µM | · | ·
COc1ccc2[nH]c(=O)c(CN(C(=O)C3CCCO3)c3ccc(C)cc3)cc2c1 (stereo not drawn) | ? | – | ·
CCCCOc1ccc(-c2nnn(CC(=O)NCc3ccco3)n2)cc1 | – | – | –
O=C(NCCC1=CCCCC1)C(=O)NCC1OCCCN1S(=O)(=O)c1ccc(F)cc1 (stereo not drawn) | 22.4µM | · | ·
CC1CCN(c2ccc(C(=O)NCc3ccco3)cc2[N+](=O)[O-])CC1 | ? | – | –
Cc1ccccc1N=C1NC(=O)CC(c2ccccc2)S1 (stereo not drawn) | ? | – | –
O=c1ccc(Cc2ccccn2)n[nH]1 | – | ? | –
CC(C)C(=O)Nc1ccccc1C(=O)OCC(=O)c1ccc2c(c1)OCCO2 | – | ? | –
COn1c2c(c3c4no[n+]([O-])c4ccc31)CCCC2 | – | ? | –
CC1(CC(=O)Nc2ccccc2)NC(=S)N(c2ccccc2)N1 (stereo not drawn) | 11µM | · | ·
Cc1cc(=O)[nH]c(S/C=C/c2ccccc2)n1 | – | – | 20µM
SMILES | ALDH1A1 block | PNC inhibitor | HPGD inh
COc1ccc(NCc2nnc(SCC(=O)NCc3ccccc3)n2-c2ccccc2OC)cc1 | ? | -106 | –
Cc1ccc(NC(=O)Cn2nnc3ccccc3c2=O)cc1C | – | · | ·
COCCN(CCOC)S(=O)(=O)c1ccc(C(=O)Nc2sc3c(c2C(N)=O)CCCCC3)cc1 | ? | -119 | ?
Nc1ccccc1Oc1c(F)c(F)c(Oc2ccccc2N)c(F)c1F | – | · | ·
COc1ccc(OC)c(NC(=O)CSc2nnc(CNC(=O)c3ccco3)o2)c1 | 10µM | – | –
O=S(=O)(Nn1cnnc1)c1ccc(F)cc1 | – | · | ·
CCOc1ccc(C(=O)N2CCCN(C(=O)c3ccc(OCC)cc3)CC2)cc1 | – | – | –
COc1ccc(C(C)=O)cc1COC(=O)c1cc(C)oc1C | 18µM | – | –
COc1ccc(-c2nc(N)n(C(=O)c3ccccc3Cl)n2)cc1 | – | – | –
CC(=O)c1c(C)[nH]c(C(=O)COC(=O)CN(C)S(=O)(=O)c2ccc(Cl)cc2)c1C | – | – | ?
COc1ccc(-c2[nH]nc3c2C2(C(=O)N(CC(=O)O)c4ccccc42)C(C#N)=C(N)O3)cc1OC (stereo not drawn) | – | – | –
CCn1c(C(=O)N2CCc3ccccc3C2)cc2sccc21 | – | – | 3.16µM
O=C(CCN1C(=O)c2ccccc2S1(=O)=O)NCc1ccco1 | – | – | –
O=C(c1ccncc1)N1CCC2(CCCN(c3cccc(-c4ccccc4)c3)C2)CC1 | – | · | –
COc1ccc(OC)c(C2C(C(C)=O)=C(O)C(=O)N2c2ccc(F)cc2)c1 (stereo not drawn) | ? | – | –
O=C(CSc1ccccn1)Nc1nc2ccc(Br)cc2s1 | – | – | –
COc1cc(C(=O)Nc2ccc(Br)cc2C(=O)c2cc(OC)c(OC)c(OC)c2)cc(OC)c1OC | – | – | –
O=C1N(Cc2ccc(F)cc2Cl)c2ccccc2C12OCCCO2 | – | ? | –
C=CCN1C(=O)C(O)(CC(=O)c2ccccc2)c2ccccc21 (stereo not drawn) | 3.55µM | – | –
COc1ccc(CCn2cnc(=O)c(C#N)c2C)cc1OC | – | · | ·

Compound activity (PubChem BioAssay)
